For seven molecules, outcome and AC50 results are on record in PubChem BioAssay (EPA / NIEHS).

Conditions in all cases: mRNA level, 48 h; actives raise or lower the signal
Read-out in one test: MYC, MYC (gene 4609)
Kind of test: LTEA_HepaRG_MYC: Life Technologies and Expression Analysis (LTEA) Assay for MYC using HepaRG (AID 2283518). The gist of the method: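 qRT-PCR read-out of MYC transcript (Fluidigm TaqMan, housekeeping-normalized) after 48 h chemical exposure of HepaRG cells; eight concentrations, top 100 uM, half-log steps. Bidirectional curve fitting against 0.5% DMSO vehicle baseline.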

Read-out in test [1]: Paternally Expressed 10 (PEG10), PEG10 (gene 23089)
Put plainly: LTEA_HepaRG_PEG10: Life Technologies and Expression Analysis (LTEA) Assay for Paternally Expressed 10 (PEG10) using HepaRG (AID 2283520).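 For AC50: differentiated HepaRG human liver cells in serum-free induction medium with 0.5% DMSO; PEG10 transcript by qRT-PCR normalised to ACTB GAPDH and POLR2A.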 Put shortly: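 qRT-PCR read-out: PEG10 mRNA normalised to three housekeeping genes, fitted bidirectionally against 0.5% DMSO vehicle. HepaRG cells received test chemicals for 48 h in serum-free induction medium, 8 points, top 100 uM, half-log steps.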

Read-out in test [2]: Nuclear factor NF-kappa-B p105 subunit (Homo sapiens) (UniProt P19838)
Kind of test: LTEA_HepaRG_NFKB1: Life Technologies and Expression Analysis (LTEA) Assay for Nuclear Factor Kappa B Subunit 1 (NFKB1) using HepaRG (AID 2283521).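 Note: differentiated human HepaRG liver cells in serum-free induction medium.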 The gist of the method:
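NFKB1 transcript was measured by TaqMan qRT-PCR on Fluidigm arrays, normalised to three housekeeping genes and fitted in both directions against 0.5% DMSO. HepaRG cells were dosed in duplicate for 48 h in serum-free induction medium, eight half-log steps from 100 uM.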

Read-out in test [3]: Protein phosphatase 2A (PPP2R4), PTPA (gene 5524)
Put plainly: LTEA_HepaRG_PPP2R4: Life Technologies and Expression Analysis (LTEA) Assay for Protein phosphatase 2A (PPP2R4) using HepaRG (AID 2283522). Put shortly:
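HepaRG, 48 h exposure, 8-pt half-log series from 100 uM, 0.5% DMSO vehicle, duplicates. Readout: PPP2R4 mRNA, Fluidigm qRT-PCR, housekeeping-normalized. Bidirectional curve fit vs DMSO baseline.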

Read-out in test [4]: Phosphatase and tensin (PTEN), PTEN (gene 5728)
Put plainly: LTEA_HepaRG_PTEN: Life Technologies and Expression Analysis (LTEA) Assay for Phosphatase and tensin (PTEN) using HepaRG (AID 2283523). The gist of the method:
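HepaRG, 48 h exposure, 8-pt half-log series from 100 uM top, 0.5% DMSO vehicle, duplicates. Readout: Fluidigm qRT-PCR of PTEN transcript; housekeeping normalization (ACTB, GAPDH, POLR2A). Gain or loss fitted relative to DMSO baseline.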

Read-out in test [5]: solute carrier (SLC22A1), SLC22A1 (gene 6580)
Kind of test: LTEA_HepaRG_SLC22A1: Life Technologies and Expression Analysis (LTEA) Assay for solute carrier (SLC22A1) using HepaRG (AID 2283524).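 For AC50: differentiated human HepaRG liver cells in serum-free induction medium.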 Put shortly: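 qRT-PCR readout (TaqMan, Fluidigm arrays) of SLC22A1 transcript, normalized to three housekeeping genes; bidirectional curve fit relative to 0.5% DMSO vehicle. Differentiated human HepaRG cells, 48 h chemical exposure, top concentration 100 uM, half-log steps, eight points.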

Read-out in test [6]: Pyruvate Dehydrogenase Kinase 4 (PDK4), PDK4 (gene 5166)
Kind of test: LTEA_HepaRG_PDK4: Life Technologies and Expression Analysis (LTEA) Assay for Pyruvate Dehydrogenase Kinase 4 (PDK4) using HepaRG (AID 2283525). The gist of the method: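 HepaRG (human liver line), 48 h chemical exposure, 8-pt half-log CRC top 100 uM, 0.5% DMSO vehicle, duplicates. Readout: TaqMan qRT-PCR of PDK4 mRNA, housekeeping-normalized; gain/loss fit relative to DMSO baseline.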

Read-out in test [7]: NAD(P)H dehydrogenase [quinone] 1 (NQO1), NQO1 (gene 1728)
Put plainly: LTEA_HepaRG_NQO1: Life Technologies and Expression Analysis (LTEA) Assay for NAD(P)H dehydrogenase [quinone] 1 (NQO1) using HepaRG (AID 2283526). The gist of the method:
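qRT-PCR read-out (Fluidigm TaqMan), normalized to three housekeeping genes, after 48 h chemical exposure of HepaRG cells. Concentrations: eight points, top 100 uM, half-log steps, 0.5% DMSO vehicle. Gain or loss of signal fitted relative to DMSO.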

Read-out in test [8]: Nuclear factor erythroid 2-related factor 2 (Homo sapiens) (UniProt Q16236)
Put plainly: LTEA_HepaRG_NFE2L2: Life Technologies and Expression Analysis (LTEA) Assay for Nuclear factor erythroid 2-related factor 2 (NFE2L2) Transcription Factor using HepaRG (AID 2283527). Put shortly: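 HepaRG, 48 h dosing, 8-pt half-log series from 100 uM in 0.5% DMSO, duplicates. Read-out: NFE2L2 mRNA by qRT-PCR (ACTB/GAPDH/POLR2A normalization). Bidirectional curve fit vs DMSO baseline.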

Read-out in test [9]: succinate dehydrogenase complex iron sulfur subunit B (SDHB), SDHB (gene 6390)
Put plainly: LTEA_HepaRG_SDHB: Life Technologies and Expression Analysis (LTEA) Assay for succinate dehydrogenase complex iron sulfur subunit B (SDHB) using HepaRG (AID 2283528). The gist of the method:
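SDHB transcript level read by TaqMan qRT-PCR, housekeeping-normalised (ACTB, GAPDH, POLR2A), after 48 h chemical treatment of plated HepaRG cells; eight concentrations top 100 uM, half-log steps, 0.5% DMSO, duplicates; fitted both directions against DMSO.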

Read-out in test [10]: Signal transducer and activator of transcription 3 (Homo sapiens) (UniProt P40763)
Put plainly: LTEA_HepaRG_STAT3: Life Technologies and Expression Analysis (LTEA) Assay for Signal transducer and activator of transcription (STAT3) using HepaRG (AID 2283529). Put shortly:
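HepaRG, 48 h exposure, 8-pt half-log series (top 100 uM), 0.5% DMSO vehicle, duplicates. Readout: STAT3 transcript by Fluidigm qRT-PCR, housekeeping-normalized; bidirectional fit vs DMSO baseline.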

Read-out in test [11]: solute carrier (SLCO1B1), SLCO1B1 (gene 10599)
Put plainly: LTEA_HepaRG_SLCO1B1: Life Technologies and Expression Analysis (LTEA) Assay for solute carrier (SLCO1B1) using HepaRG (AID 2283530). The gist of the method: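 SLCO1B1 transcript read by qRT-PCR (Fluidigm arrays), normalized to three housekeeping genes, after 48 h chemical exposure of HepaRG cells; bidirectional concentration-response fitting versus 0.5% DMSO baseline. Eight-point half-log series, maximum 100 uM.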

Read-out in test [12]: Transforming Growth Factor (TGFA), TGFA (gene 7039)
Put plainly: LTEA_HepaRG_TGFA: Life Technologies and Expression Analysis (LTEA) Assay for Transforming Growth Factor (TGFA) using HepaRG (AID 2283532). The gist of the method:
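qRT-PCR read-out of TGFA transcript, normalized to three housekeeping genes, fitted bidirectionally against 0.5% DMSO baseline. Human HepaRG cultures received chemicals for 48 h at eight half-log concentrations, top 100 uM.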

Read-out in test [13]: Tumor necrosis factor receptor 1 (TNFRSF1A), TNFRSF1A (gene 7132)
Put plainly: LTEA_HepaRG_TNFRSF1A: Life Technologies and Expression Analysis (LTEA) Assay for Tumor necrosis factor receptor 1 (TNFRSF1A) using HepaRG (AID 2283535). Put shortly:
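HepaRG, 48 h plating then 48 h chemical exposure, serum-free induction media; 8-pt CRC from 100 uM, half-log, 0.5% DMSO vehicle, duplicates. Readout: TaqMan qRT-PCR (Fluidigm), housekeeping-gene normalized; bidirectional fit vs DMSO.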

Read-out in test [14]: Thyroid Hormone Responsive (THRSP), THRSP (gene 7069)
Kind of test: LTEA_HepaRG_THRSP: Life Technologies and Expression Analysis (LTEA) Assay for Thyroid Hormone Responsive (THRSP) using HepaRG (AID 2283536). The gist of the method:
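qRT-PCR read-out (Fluidigm TaqMan), housekeeping-normalized (ACTB/GAPDH/POLR2A). HepaRG, 48 h chemical exposure, 8-pt half-log series from 100 uM in 0.5% DMSO, duplicates. Bidirectional curve fit vs 0.5% DMSO baseline.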

Read-out in test [15]: Cellular tumor antigen p53 (Homo sapiens) (UniProt P04637)
Kind of test: LTEA_HepaRG_TP53: Life Technologies and Expression Analysis (LTEA) Assay for Tumor Protein P53 (TP53) using HepaRG (AID 2283537). The gist of the method: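 TP53 transcript measured by qRT-PCR, normalized to three housekeeping genes, after 48 h treatment of human HepaRG cultures with chemicals from 100 uM downward in half-log steps (0.5% DMSO vehicle, serum-free induction medium). Up- or down-regulation fitted against DMSO.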

Read-out in test [16]: sulfotransferase 2A1 (SULT2A1), SULT2A1 (gene 6822)
Kind of test: LTEA_HepaRG_SULT2A1: Life Technologies and Expression Analysis (LTEA) Assay for sulfotransferase 2A1 (SULT2A1) using HepaRG (AID 2283531). The gist of the method:
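HepaRG, 48 h chemical exposure, 8-pt half-log curve from 100 uM in 0.5% DMSO, duplicates. Readout: TaqMan qRT-PCR of SULT2A1 mRNA, housekeeping-normalized. Bidirectional fit vs DMSO baseline.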

Read-out in a further test: TIMP1, TIMP1 (gene 7076)
Kind of test: LTEA_HepaRG_TIMP1: Life Technologies and Expression Analysis (LTEA) Assay for TIMP1 using HepaRG (AID 2283534). The gist of the method: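 HepaRG, 48 h exposure, 8-pt half-log series from 100 uM in 0.5% DMSO, duplicates; TIMP1 transcript by Fluidigm qRT-PCR, housekeeping-normalized; bidirectional curve fit vs DMSO baseline.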

Active and inactive are the calls of the source. Rule for the calls: active = hit-call score of the fitted dose curve at least 0.9, where 1 is the maximum; inactive = score below 0.9.

For orientation: AC50 means the concentration at which the activity in the assay is half-maximal.

Chain of Cellular tumor antigen p53 (Homo sapiens) (P04637 whole entry, looked up): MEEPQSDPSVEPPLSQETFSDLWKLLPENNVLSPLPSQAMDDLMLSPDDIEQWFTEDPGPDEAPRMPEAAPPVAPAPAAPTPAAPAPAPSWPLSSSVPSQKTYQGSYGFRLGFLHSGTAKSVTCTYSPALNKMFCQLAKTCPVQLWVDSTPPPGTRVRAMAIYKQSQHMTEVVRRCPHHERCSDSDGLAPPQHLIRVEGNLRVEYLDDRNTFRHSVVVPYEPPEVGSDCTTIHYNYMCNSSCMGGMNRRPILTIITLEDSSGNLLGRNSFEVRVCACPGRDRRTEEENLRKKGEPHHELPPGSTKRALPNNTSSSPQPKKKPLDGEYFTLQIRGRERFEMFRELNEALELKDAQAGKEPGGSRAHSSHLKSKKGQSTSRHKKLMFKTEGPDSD
Chain of Nuclear factor erythroid 2-related factor 2 (Homo sapiens) (Q16236 whole entry, looked up): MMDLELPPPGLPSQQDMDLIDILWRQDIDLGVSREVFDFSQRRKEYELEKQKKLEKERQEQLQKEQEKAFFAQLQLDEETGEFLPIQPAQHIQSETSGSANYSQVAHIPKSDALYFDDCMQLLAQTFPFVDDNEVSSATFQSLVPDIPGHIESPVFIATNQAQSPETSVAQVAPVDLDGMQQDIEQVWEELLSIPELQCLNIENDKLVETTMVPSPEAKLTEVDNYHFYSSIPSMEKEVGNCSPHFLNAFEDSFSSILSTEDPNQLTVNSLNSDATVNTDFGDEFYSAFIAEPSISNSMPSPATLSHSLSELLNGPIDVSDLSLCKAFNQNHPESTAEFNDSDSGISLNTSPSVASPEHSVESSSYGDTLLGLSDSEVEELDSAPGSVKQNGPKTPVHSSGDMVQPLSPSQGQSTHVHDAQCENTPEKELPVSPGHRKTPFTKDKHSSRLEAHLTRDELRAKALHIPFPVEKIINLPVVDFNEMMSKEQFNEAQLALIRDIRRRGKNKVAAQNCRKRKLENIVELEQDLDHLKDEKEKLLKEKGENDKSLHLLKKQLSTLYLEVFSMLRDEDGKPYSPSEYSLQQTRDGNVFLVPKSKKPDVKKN
Chain of Signal transducer and activator of transcription 3 (Homo sapiens) (P40763 whole entry, looked up): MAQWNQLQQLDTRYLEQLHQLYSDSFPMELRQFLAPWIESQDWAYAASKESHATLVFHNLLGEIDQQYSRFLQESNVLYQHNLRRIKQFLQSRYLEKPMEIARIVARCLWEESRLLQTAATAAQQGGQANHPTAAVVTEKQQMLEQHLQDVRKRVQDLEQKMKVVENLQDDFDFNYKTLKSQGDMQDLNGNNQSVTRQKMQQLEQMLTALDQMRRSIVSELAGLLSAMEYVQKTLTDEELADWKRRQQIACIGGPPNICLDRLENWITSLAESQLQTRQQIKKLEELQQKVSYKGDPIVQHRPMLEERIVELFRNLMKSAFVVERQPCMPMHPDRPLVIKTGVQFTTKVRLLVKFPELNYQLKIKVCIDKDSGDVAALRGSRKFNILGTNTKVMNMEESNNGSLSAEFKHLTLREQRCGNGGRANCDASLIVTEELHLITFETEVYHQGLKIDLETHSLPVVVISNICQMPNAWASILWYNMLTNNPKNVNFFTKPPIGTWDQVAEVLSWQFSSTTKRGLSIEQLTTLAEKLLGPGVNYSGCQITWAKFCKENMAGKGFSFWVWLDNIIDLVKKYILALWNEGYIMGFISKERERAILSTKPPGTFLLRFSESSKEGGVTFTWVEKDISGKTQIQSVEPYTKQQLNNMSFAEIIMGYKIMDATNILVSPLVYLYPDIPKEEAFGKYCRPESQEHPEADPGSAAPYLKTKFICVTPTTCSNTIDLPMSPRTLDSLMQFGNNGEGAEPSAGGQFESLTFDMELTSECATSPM
Chain of Nuclear factor NF-kappa-B p105 subunit (Homo sapiens) (P19838 whole entry, looked up): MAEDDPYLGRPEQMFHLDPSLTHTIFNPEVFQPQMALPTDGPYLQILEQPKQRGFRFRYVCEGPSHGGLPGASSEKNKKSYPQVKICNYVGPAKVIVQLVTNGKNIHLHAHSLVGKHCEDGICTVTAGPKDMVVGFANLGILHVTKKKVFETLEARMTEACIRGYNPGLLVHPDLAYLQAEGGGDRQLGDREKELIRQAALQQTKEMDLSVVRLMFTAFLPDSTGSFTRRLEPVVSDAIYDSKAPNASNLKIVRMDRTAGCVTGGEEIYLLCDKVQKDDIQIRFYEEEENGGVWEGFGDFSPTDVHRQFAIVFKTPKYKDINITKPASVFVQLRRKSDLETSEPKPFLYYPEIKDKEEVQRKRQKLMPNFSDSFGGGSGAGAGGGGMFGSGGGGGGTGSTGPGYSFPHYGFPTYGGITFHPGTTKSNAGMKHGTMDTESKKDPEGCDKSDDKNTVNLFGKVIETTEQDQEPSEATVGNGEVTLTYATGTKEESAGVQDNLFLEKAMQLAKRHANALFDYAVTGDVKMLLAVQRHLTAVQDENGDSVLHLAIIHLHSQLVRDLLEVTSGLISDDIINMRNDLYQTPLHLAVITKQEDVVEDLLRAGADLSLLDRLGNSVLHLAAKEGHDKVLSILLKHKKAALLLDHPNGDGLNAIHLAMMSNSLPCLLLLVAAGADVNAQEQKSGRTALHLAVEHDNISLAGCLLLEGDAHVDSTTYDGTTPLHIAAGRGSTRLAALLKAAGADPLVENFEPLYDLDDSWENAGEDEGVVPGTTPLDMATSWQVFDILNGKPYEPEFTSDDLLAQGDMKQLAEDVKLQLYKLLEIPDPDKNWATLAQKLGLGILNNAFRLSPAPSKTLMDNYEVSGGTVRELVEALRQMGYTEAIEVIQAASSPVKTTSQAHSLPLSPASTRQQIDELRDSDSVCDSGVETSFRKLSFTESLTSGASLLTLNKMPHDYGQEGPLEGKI

Consider `CCCCNC(=O)n1c(NC(=O)OC)nc2ccccc21`, for which the outcome in the test with MYC, MYC (gene 4609) was “inactive”; in test [1] it was “inactive”; in test [2], “inactive”; in test [3], “inactive”; in test [4], “inactive”; in test [5] it was “inactive”. For the same molecule, the result in [6], in test [7], in test [8], in test [9], in [10] and in [11] was inactive. The molecule was classed as inactive in test [12], in [13], in test [14] and in [15].
As to `Oc1ccccc1-c1ccccc1`, the outcome in the test with MYC, MYC (gene 4609) is “inactive”; in test [1], “inactive”; in test [3], “inactive”; in test [4], “inactive”; in test [5], “inactive”; in test [6] it was “inactive”. The molecule was classed as inactive in test [7], in [8], in test [9], in test [10], in test [11] and in test [12]. Moreover, the outcome in test [13], in test [14] and in test [15] was inactive.
As for `C=CC1(C)OC(=O)N(c2cc(Cl)cc(Cl)c2)C1=O` (configuration not stated), the outcome with MYC, MYC (gene 4609) was “inactive”; in [2] it was “inactive”; in [3], “inactive”; in test [4] it was “inactive”; in [5], “inactive”; in test [7] it was “inactive”. Also, the call in test [8], in test [9], in [10], in [11], in [12] and in [13] was inactive. In addition, the molecule was classed as inactive in [14] and in test [15]. In addition, the AC50 in test [1] was 34.1 µM (active); in test [6], 50 µM (active).
On to `CN(C)C(=S)SSC(=S)N(C)C`, for which the outcome was “inactive” with MYC, MYC (gene 4609); “inactive” in test [1]; “inactive” in test [2]; “inactive” in test [3]; “inactive” in test [4]; “inactive” in [5]. Besides, the result in test [6], in [7], in test [8], in test [9], in test [10] and in test [11] was inactive. The molecule was classed as inactive in test [12], in [13], in test [14] and in [15].
Turning to `CC1COC(Cn2cncn2)(c2ccc(Oc3ccc(Cl)cc3)cc2Cl)O1` (configuration not stated), the concentration at half-maximal activity (AC50) in the test with MYC, MYC (gene 4609) was 23.9 µM (active); in test [1], 59.1 µM (active); in [3] it was 80.6 µM (active); in [4] it was 78.5 µM (active); in test [5], 9.15 µM (active); in test [8], 19.7 µM (active). The AC50 in [9] was 84.8 µM (active); in test [11] it was 12.8 µM (active); in test [16] it was 19.6 µM (active); in test [12], 13.6 µM (active); in test [13] it was 72.2 µM (active); in test [14] it was 7.86 µM (active). In test [15], the concentration at half-maximal activity (AC50) is 11.6 µM (active). The outcome in test [6], in [7] and in test [10] was inactive.
In the case of `COC(=O)c1ccccc1C(=O)OC`, the outcome with MYC, MYC (gene 4609) is “inactive”; in test [1] it was “inactive”; in test [2], “inactive”; in test [3], “inactive”; in test [4], “inactive”; in test [5], “inactive”. In addition, the call in test [6], in test [7], in test [8], in [9], in [10] and in test [11] was inactive. Also, the outcome in test [12] was “inactive”; in the test with TIMP1, TIMP1 (gene 7076), “inactive”; in test [13] it was “inactive”; in test [14], “inactive”; in test [15], “inactive”.
Regarding `CNC(=O)ON=CC(C)(C)SC`, the outcome is “inactive” with MYC, MYC (gene 4609); “inactive” in test [1]; “inactive” in test [2]; “inactive” in [3]; “inactive” in test [4]; “inactive” in [5]. Moreover, the call in test [6], in test [7], in test [8], in test [9], in [10] and in test [11] was inactive. Further, the result in test [12], in [13], in test [14] and in test [15] was inactive.
